# In the supplement of paper PMC7411054:
# Structures can show the parent of a compound that is named as a salt.
# Tested on: A549-TUBA1B-RELA
# Assay: lowest phenotypically active concentration; higher = less potent
# Details: treatment time: 24 h
# In short: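 Phenotypic activity depended on meeting both a deviation and a reproducibility criterion. The fifteen gene-edited A549, HepG2 and WPMY1 reporter lines were treated at 0.3, 1, 3 or 9 µM for 24 h, four wells each, then imaged live with features normalised to solvent control wells. Deviation required ≥3 of 4 wells past the 95th percentile of control Euclidean distances, and reproducibility a median replicate Pearson correlation above the 95th percentile of non-replicates.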
row,Compound,lowest phenotypically active concentration
1,Nc1nc(Cl)nc2c1ncn2[C@@H]1O[C@H](CO)[C@@H](O)[C@@H]1F [clofarabine],1 µM
2,Cc1nc(Nc2ncc(C(=O)Nc3c(C)cccc3Cl)s2)cc(N2CCN(CCO)CC2)n1 [dasatinib],1 µM
3,O=C(NCc1cccc(O)c1)Nc1nc(-c2ccncc2)cs1 [RKI 1447 dihydrochloride],≤ 0.3 µM
4,CC(C)n1nc(-c2cc3cc(O)ccc3[nH]2)c2c(N)ncnc21,1 µM
5,COc1ccc(-c2ccc3ncc4c(c3c2)n(-c2ccc(N3CCNCC3)c(C(F)(F)F)c2)c(=O)n4C)cn1,≤ 0.3 µM
6,CC(C)(C)c1cnc(CSc2cnc(NC(=O)C3CCNCC3)s2)o1,≤ 0.3 µM
7,O=C(O)c1ccc(Nc2ncc3c(n2)-c2ccc(Cl)cc2C(c2c(F)cccc2F)=NC3)cc1,≤ 0.3 µM
8,COc1ccc(S(=O)(=O)N(C(C)=O)c2ccccc2/C=C/c2cc[n+]([O-])cc2)cc1,≤ 0.3 µM
9,CC(C)(C)Nc1nc(Nc2ccc(C(N)=O)cc2)cc(N)c1C#N,3 µM
10,Nc1cccc(-c2cc3c(Oc4cccc(O)c4)ncnc3[nH]2)c1,1 µM
11,c1ccc2c(c1)Cc1c(Nc3ccc4c(c3)OCCO4)n[nH]c1-2,3 µM
12,Cc1c(NC(=O)OC[C@@H]2COCCN2)cn2ncnc(Nc3ccc4c(cnn4Cc4cccc(F)c4)c3)c12,1 µM
13,CCC(=O)N1CCN(c2ccc(-n3c(=O)ccc4cnc5ccc(-c6cnc7ccccc7c6)cc5c43)cc2C(F)(F)F)CC1 [Torin 1],≤ 0.3 µM
14,COc1c(Nc2cc(C)[nH]n2)nc(Sc2ccc(S(=O)(=O)Cc3cccc([N+](=O)[O-])c3F)cc2F)nc1N1CCOCC1 [Centrinone],3 µM
15,COc1cc2c(NC3CCN(C(C)C)CC3)nc(N3CCC(F)(F)CC3)nc2cc1OCCCN1CCCC1,≤ 0.3 µM
16,CC(=O)c1c(C)c2cnc(Nc3ccc(N4CCNCC4)cn3)nc2n(C2CCCC2)c1=O,≤ 0.3 µM
17,CN1c2ccccc2C(=O)N2CCc3c([nH]c4ccccc34)[C@H]21 [Evodiamine],1 µM

row,Compound,lowest phenotypically active concentration
1,CO[C@H]1C=CC=C(C)C(=O)NC2=CC(=O)C(NCCN(C)C)=C(C[C@@H](C)C[C@H](OC)[C@H](O)[C@@H](C)C=C(C)[C@@H]1OC(N)=O)C2=O [17-DMAG hydrochloride],≤ 0.3 µM
2,Cc1noc(C)c1-c1cc(O)cc(C(O)c2ccccc2)c1 (centres undefined),3 µM
3,O=C(Nc1ccc(-c2ccnc(Nc3ccc(N4CCOCC4)cc3)n2)cc1)[C@@H]1CCCN1,3 µM
4,NC1(C(=O)N[C@@H](CCO)c2ccc(Cl)cc2)CCN(c2ncnc3[nH]ccc23)CC1,3 µM
5,NC(=O)Nc1cc(-c2cccc(F)c2)sc1C(=O)N[C@H]1CCCNC1 [AZD 7762 hydrochloride],≤ 0.3 µM
6,COc1cc2nc(-c3cc(F)ccc3O)nc(N[C@@H]3CNC[C@H]3C(C)(C)O)c2cc1OC,9 µM
7,Cc1c[nH]c2nccc(Oc3c(F)cc(Nc4cc(Cl)nc(N)n4)cc3F)c12,1 µM
8,C[C@H]1[C@H]2CC[C@H]3[C@@H]4CC=C5C[C@@H](N(C)C)CC[C@]5(C)[C@H]4CC[C@]23CN1C [Conessine],1 µM
9,CON(C)C(=O)N1N=C(c2cc(F)ccc2F)S[C@@]1(CCCN)c1ccccc1 [ARRY 520 trifluoroacetate],≤ 0.3 µM
10,CC[C@H](CO)Nc1nc(NCc2ccc(-c3ccccn3)cc2)c2ncn(C(C)C)c2n1,≤ 0.3 µM
11,Oc1cccc(-c2nc(N3CCOCC3)c3oc4ncccc4c3n2)c1 [PI 103 hydrochloride],≤ 0.3 µM
12,COc1cc(/C=C/c2ccc(OC)cc2OC)cc(OC)c1,3 µM
13,COc1cc2c(cc1-c1c(C)noc1C)ncc1[nH]c(=O)n([C@H](C)c3ccccn3)c12 [I-BET 151 dihydrochloride],1 µM
14,COc1cccc(-c2cc(F)ccc2[C@H]2Cc3nc(N)nc(C)c3C(=O)N2)n1,≤ 0.3 µM
15,COc1cc(C(=O)NC2CCN(C)CC2)c(F)cc1Nc1ncc2c(n1)N(C1CCCC1)CC(F)(F)C(=O)N2C [TAK 960 hydrochloride],≤ 0.3 µM
16,CC[C@]1(O)C[C@@H]2CN(CCc3c([nH]c4ccccc34)[C@@](C(=O)OC)(c3cc4c(cc3OC)N(C=O)[C@H]3[C@@](O)(C(=O)OC)[C@H](OC(C)=O)[C@]5(CC)C=CCN6CC[C@]43[C@@H]65)C2)C1 [vincristine],≤ 0.3 µM
17,OC[C@H]1O[C@@H](n2cnc3c(NCc4ccco4)ncnc32)[C@H](O)[C@@H]1O [Kinetin riboside],3 µM
